These results are taken from PubChem BioAssay AID488969 (Vanderbilt High Throughput Screening Facility, 2010).

Over roughly 110,000 compounds, “z-score” has its median near -0.1; the highest 2% begin near 2. Only a selection was taken, and the highest values are over-represented in it overall. Active and inactive are the calls of the source.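 How the source made its calls: active means z-score in the third read window above 3 or below -3; inactive means the rest.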

Chain of Metabotropic glutamate receptor 8 (Rattus norvegicus) (P70579 whole entry, looked up): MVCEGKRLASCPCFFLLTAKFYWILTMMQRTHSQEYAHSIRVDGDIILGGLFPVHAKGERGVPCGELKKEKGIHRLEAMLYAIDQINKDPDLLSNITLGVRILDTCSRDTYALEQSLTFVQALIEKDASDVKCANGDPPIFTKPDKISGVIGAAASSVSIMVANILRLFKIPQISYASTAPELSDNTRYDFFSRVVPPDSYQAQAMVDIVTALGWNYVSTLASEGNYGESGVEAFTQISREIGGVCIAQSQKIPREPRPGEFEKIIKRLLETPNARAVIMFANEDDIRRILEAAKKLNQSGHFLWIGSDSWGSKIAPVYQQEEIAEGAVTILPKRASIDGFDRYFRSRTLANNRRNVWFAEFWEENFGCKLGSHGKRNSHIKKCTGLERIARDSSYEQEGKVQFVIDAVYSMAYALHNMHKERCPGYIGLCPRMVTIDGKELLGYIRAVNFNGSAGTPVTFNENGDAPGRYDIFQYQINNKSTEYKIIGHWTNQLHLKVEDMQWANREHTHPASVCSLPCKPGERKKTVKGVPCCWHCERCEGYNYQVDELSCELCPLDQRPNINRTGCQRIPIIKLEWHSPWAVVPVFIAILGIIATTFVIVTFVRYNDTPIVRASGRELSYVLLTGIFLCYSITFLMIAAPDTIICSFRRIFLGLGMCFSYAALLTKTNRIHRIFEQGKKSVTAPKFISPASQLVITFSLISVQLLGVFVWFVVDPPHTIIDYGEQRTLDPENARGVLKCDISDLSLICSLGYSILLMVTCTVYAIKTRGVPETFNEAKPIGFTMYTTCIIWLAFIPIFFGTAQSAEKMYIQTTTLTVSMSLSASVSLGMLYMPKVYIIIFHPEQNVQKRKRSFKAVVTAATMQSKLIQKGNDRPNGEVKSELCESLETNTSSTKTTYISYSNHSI

The assay has as its target Metabotropic glutamate receptor 8 (Rattus norvegicus) (UniProt P70579). Description: rat mGluR8 modulators via GIRK flux, primary screen, cell-based, thallium flux, HTS (AID 488969). Conditions: HEK293 rat mGluR8, GIRK (G protein-gated inwardly rectifying potassium channel) thallium flux, FluoZin2; at 10 µM; stronger effect = higher value; submaximal glutamate (EC20) added with thallium.
`CN(C)S(=O)(=O)c1cccc(NC(=S)Nc2cc(Cl)cc(Cl)c2)c1`: the z-score was 8 (active).

As for `O=C(C1CCCN(Cc2cccs2)C1)N1CCCCCC1` (stereo not drawn), the z-score is 3.36 (active). The figure for `O=C(NCC(c1cccs1)N1CCOCC1)c1ccccc1NS(=O)(=O)c1ccc(Cl)cc1` (stereo not drawn) is -0.359; for `Cc1ccc(Cn2nnc3c(=O)[nH]c(C4CCN(C(=O)c5cccs5)CC4)nc32)cc1` it is -0.73.

In the case of `CC1(C)CC(=O)c2cnc(NC(=O)CCc3ccccc3)nc2C1`, the z-score was -0.267. In the case of `CCSc1nnc(NC(=O)C2(C)Cc3ccccc3C(=O)O2)s1` (stereo not drawn) it was -0.0977; in that of `CCn1c(=N)c(C(N)=O)cc2c(=O)n3cccc(C)c3nc21`, -1.13. The figure for `Cc1cc(C)cc(OCC(=O)Nc2ccc3c(c2)C(=O)c2ccccc2C3=O)c1` is -0.124; for `Cc1sc2nc(SCC(=O)NCc3ccco3)n(C)c(=O)c2c1C` it is -0.982. The figure for `CC1CCc2c(C(=O)Nc3ccc(OC(F)(F)F)cc3)csc2C1` (stereo not drawn) is -0.225.

On to `c1coc(Cn2c(SCc3nc4ccccc4[nH]3)nnc2-c2cccs2)c1`, for which the z-score was found to be -0.59. The compound `Cc1nn(C)cc1CNC(=O)Nc1cccc(Cl)c1` had a z-score of 0.0377. In the case of `Cc1ccc(Nc2n[nH]c(C)c2[N+](=O)[O-])cc1C` it was 2.51; in that of `CCCOc1ccc(OCC(=O)c2[nH]c(C)c(C(C)=O)c2C)cc1`, 0.149; in that of `O=C(CCN1C(=O)COc2ccccc21)NCCN1CCc2ccccc2C1`, -0.306.

`CC(C)(Oc1ccc(Cl)cc1)C(=O)NCc1ccncc1` yielded a z-score of 0.181. For the compound `Cc1ccc(C(=O)NC2(C(F)(F)F)N=C3SCCN3C2=O)cc1` (stereo not drawn), the z-score was 2.91. The compound `Cc1ccccc1OCC(O)Cn1nnc2ccccc21` (stereo not drawn) gave a z-score of -0.244. The figure for `Cc1ccc(NC(=S)NNC(=O)C2CC2c2ccc(C)cc2)cc1` (stereo not drawn) is 1.64; for `O=C(/C=C/c1ccccc1)N1CCC(c2ccccc2)C1` (stereo not drawn) it is -0.0939. In the case of `CC(=O)c1ccc(N2CCN(C(=O)CCCn3c(=S)[nH]c4cc5c(cc4c3=O)OCO5)CC2)cc1` it was 2.56; in that of `Cc1ccc(N=Nc2c(N)[nH]n3c(=O)c4c(nc23)CCCC4)cc1`, -0.696; in that of `CC(=O)NC(CC(=O)Nc1cccc(S(=O)(=O)N2CCCCC2)c1)c1ccccc1` (stereo not drawn), 0.132. `Cc1nnc(NC(=O)c2cccc(S(=O)(=O)N3CCc4ccccc43)c2)s1` registered a z-score of 0.437. In the case of `Cc1cccc(NC(=O)Nc2ccc(C)c(C)c2)n1` it was -0.316.

For `Cc1ccccc1C(=O)NNC(=S)Nc1cccc(C(F)(F)F)c1`, the z-score was -0.0547. The figure for `CN1CCN(C(=O)CN(Cc2ccc(Cl)cc2)S(C)(=O)=O)CC1` is 0.244; for `CCOc1ccc(CCNC(=O)C2CCN(c3nnc(-n4cccc4)s3)CC2)cc1OCC` it is -1.57; for `O=C(Nc1ncc2c(n1)-c1ccccc1CC2)c1cccc(Cl)c1` it is -0.891. For the compound `Cc1c(NC(=O)c2cnn3c(C(F)(F)F)cc(-c4ccco4)nc23)c(=O)n(-c2ccccc2)n1C`, the z-score turned out to be 0.95.

`CCc1cccc(Nc2c([N+](=O)[O-])cc(C(=O)N3CC(=O)Nc4ccccc43)cc2[N+](=O)[O-])c1` had a z-score of -1.1. In the case of `COc1ccc(C/C(C)=N/NC(=S)Nc2ccc(C(C)C)cc2)cc1` it was 0.256. With `O=C1C(=C(c2ccccc2)c2ccccc2)Nc2ccccc21`, the z-score was -1.32. The figure for `Cc1ccc(C(=O)C(C(=O)/C=C/c2ccccc2)=C2SCCCS2)cc1` is 0.0319; for `CON(C)c1nc(OCCNC(=O)COc2ccc(Cl)cc2C)nc(N(C)C)n1` it is 0.98. Take `O=C(Nc1ncccn1)c1cc([N+](=O)[O-])cc([N+](=O)[O-])c1`: the z-score is -0.131. As for `CCCc1nc(NCC2CCCO2)c2nnn(Cc3ccccc3)c2n1` (stereo not drawn), the z-score was -0.932. As to `C#CCn1c(=NC(=O)c2ccccc2[N+](=O)[O-])sc2cc(S(C)(=O)=O)ccc21`, the z-score turned out to be -0.119.

As to `COc1ccc(OC)c(NC(=O)CSc2nnc(Cn3nnc4ccccc43)n2C)c1`, the z-score was -0.116. The figure for `CNc1nc(CCN2C(=O)c3ccccc3C2=O)cs1` is -0.0681. Turning to `CC1CCC2(CC1)C(Nc1cccc(Cl)c1)=NC(=S)N2CC#N` (stereo not drawn), the z-score stood at 2.23. In the case of `CC(=O)Nc1nc2c(F)cccc2s1` it was 0.033. In the case of `Cc1cc(C)nc(N=Nc2c(O)n(Cc3ccc(Cl)cc3)c3ccccc23)n1` it was 0.0163; in that of `COc1cccc(-c2nnc(NC(=O)C3CCCCC3)o2)c1`, -0.375; in that of `O=C(NC(=S)NC(=O)c1ccccc1F)c1ccccc1F`, 0.339.

In turn, `CN1C(=S)SC(/[N+]([O-])=C\c2cccs2)C1(C)C` (stereo not drawn) came in with a z-score of -0.0661. The figure for `Cc1cc(=O)n(C)c(=O)n1CC(=O)N1CCCCCC1` is 0.975; for `Cn1c(C(=O)NCCCN2CCN(c3ccccc3F)CC2)cc2c(=O)n(C)c3ccccc3c21` it is 2.46; for `CC(=O)Nc1ccc(S(=O)(=O)NNC(=O)c2ccc(C)cc2)cc1` it is -0.161. In the case of `Cc1cc2nc3c(c(=O)n2[nH]1)CCCC3` it was -0.219; in that of `COCCn1c(SCc2nc3sc(C(=O)OC)c(C)c3c(=O)[nH]2)nc2ccccc21`, 0.877.

`O=C(CCC1CCCC1)N1CCN(C(=O)c2ccco2)CC1`: the z-score is 2.43. In the case of `COC(=O)c1c(NS(=O)(=O)c2ccc(C)cc2)sc2c1CCC(C)C2` (stereo not drawn) it was 7.28 (active); in that of `CCC1CCCCN1S(=O)(=O)c1ccc(S(=O)(=O)N(Cc2ccccn2)CC2CCCO2)cc1` (stereo not drawn), -0.251.

`O=C(Cc1ccccc1)N/N=C/c1ccc(OC(=O)/C=C\c2ccco2)cc1` showed a z-score of -0.0554. The figure for `Cc1csc(SCC(=O)Nc2nc3ccccc3s2)n1` is 3.3 (active); for `CCOC(=O)Cc1csc(SCC(=O)Nc2cccc(Cl)c2)n1` it is 0.368; for `O=C(NN=C1c2ccccc2-c2ccccc21)c1ccccn1` it is 0.564. `Cc1cccc(C(=O)NC(=S)Nc2ccc(S(=O)(=O)N(C)c3ccccc3)cc2)c1` came in with a z-score of 1.39. In the case of `CN1CCC/C1=C/C=C1\SC(=S)NC1=O` it was 2.4; in that of `O=C(NCCCN1CCOCC1)c1ccc(CS(=O)(=O)c2ccc(Br)cc2)o1`, -0.0398; in that of `Cc1cc(N2CCOCC2)nc(NCc2ccccc2)n1`, -0.0745.

For `CC(=O)CSc1nc(N)c(C#N)c(-c2cccs2)c1C#N`, the z-score was -0.18. The figure for `CCCCN(CCCC)c1nc2ccccc2nc1C(C#N)C(=O)NCCCOC` (stereo not drawn) is 6.64 (active); for `CC(C)Cn1cnc2c(c(-c3ccccc3)c(-c3ccccc3)n2Cc2ccco2)c1=N` it is 3.58 (active); for `CC1Cc2ccccc2N1C(=O)CCNS(=O)(=O)c1ccc2c(c1)CCC(=O)N2` (stereo not drawn) it is -0.0721. In the case of `Cc1cc([N+](=O)[O-])ccc1-c1ccc(C2Nc3ccccc3C(=O)N2O)o1` (stereo not drawn) it was 3.53 (active). In turn, `O=C(O)C(Cc1c[nH]c2ccccc12)NS(=O)(=O)c1cccc2nsnc12` (stereo not drawn) returned a z-score of 0.00264.

For `O=C(/C=C/c1ccc(F)cc1)N1CCCN(C(=O)/C=C/c2ccc(F)cc2)CC1`, the z-score turned out to be -0.668.

In turn, `COC(=O)C1=C(C)N(C)C(=O)NC1c1ccccc1` (stereo not drawn) came in with a z-score of -0.573.

For `O=C(NCCCN1CCCCC1)c1ccc2c(c1)NC(=O)C(N1CCCCC1)S2` (stereo not drawn), the z-score is 0.905.

In turn, `Cc1ccc(O)c(C(=O)c2cnc3c(c2)COc2ccccc2-3)c1` had a z-score of -0.0344.

On to `O=C(NCc1cccs1)c1cc(-c2cccc(Cl)c2)on1`, for which the z-score is -1.01. In the case of `COC(=O)c1ccc(C(=O)OC)c(NC(=O)CSc2ccccn2)c1` it was -0.644. In the case of `C=CCNC(=S)N/N=C(\C)c1cc(OC)c(OC)c(OC)c1` it was -0.183; in that of `CCN(CC)C(=S)NC(=O)c1ccc(Cl)cc1Cl`, 2.95. The figure for `O=C(CSc1nc2c(sc3ccccc32)c(=O)n1CCO)NCC1CCCO1` (stereo not drawn) is 0.0816; for `CC(C)Oc1ccc(OCCCN2CCCCCC2)cc1` it is -0.0757.
